Source: PubChem (several laboratories)
CHRM1 antagonist – human M1 muscarinic receptor antagonists, primary screen, CHO-K1 cells, Fluo-8 calcium fluorescence, 1536-well; Muscarinic acetylcholine receptor M1 (Homo sapiens), P11229; CHO-K1 hM1, ACh EC80 antagonist; inhibition, % at 3 µM; 1.3% of 360,000 active;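 active means percent inhibition above its own plate's cutoff, namely the mean of that plate's compound wells plus 3 SD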;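 further: peak over basal fluorescence ratio during 140 s after agonist addition; 0% = ACh EC80 plus DMSO and 100% = DMSO alone without agonist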
Target sequence (P11229 whole entry, looked up): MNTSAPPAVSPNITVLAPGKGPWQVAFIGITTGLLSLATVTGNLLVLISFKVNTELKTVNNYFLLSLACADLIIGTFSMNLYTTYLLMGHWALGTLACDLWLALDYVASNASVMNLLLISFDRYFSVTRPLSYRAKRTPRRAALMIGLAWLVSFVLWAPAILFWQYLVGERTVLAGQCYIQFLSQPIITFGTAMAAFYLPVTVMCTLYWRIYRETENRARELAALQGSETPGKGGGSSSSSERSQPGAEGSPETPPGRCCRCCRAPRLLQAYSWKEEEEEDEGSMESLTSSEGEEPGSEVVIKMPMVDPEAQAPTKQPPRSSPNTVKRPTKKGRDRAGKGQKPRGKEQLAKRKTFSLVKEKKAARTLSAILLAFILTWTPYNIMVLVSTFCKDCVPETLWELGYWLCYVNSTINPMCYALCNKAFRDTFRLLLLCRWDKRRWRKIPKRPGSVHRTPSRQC
CHRM1 agonist – human M1 muscarinic receptor agonists, primary screen, Fluo-8 calcium fluorescence, CHO-K1 cells, HTS | Muscarinic acetylcholine receptor M1 (Homo sapiens), P11229 | CHO-K1 hM1, agonist mode; 0% DMSO, 100% acetylcholine EC100 | activation, % at 3 µM | 0.33% of 360,000 active;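 active means activation above the run's mean compound activation plus 3 SD, cut at about 16% in these data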;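 further: peak over basal fluorescence ratio within a 140 s kinetic read after compound addition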
CHRM1 PAM – human M1 muscarinic receptor positive allosteric modulators, primary screen, CHO-K1 cells, Fluo-8 calcium fluorescence, 1536-well; Muscarinic acetylcholine receptor M1 (Homo sapiens), P11229; CHO-K1 hM1, ACh EC20; 0% = ACh EC20, 100% = maximal ACh; activation, % at 3 µM; 0.088% of 360,000 active; in the data active means activation above about 19%, passing the limit was not always enough
Myeloid diff MLP – induction of myeloid progenitor differentiation, primary screen, cell-based, flow cytometry, MLPCN library. ER-HoxA9 myeloid progenitors, lysozyme-GFP differentiation. calls only at 10 µM. 1% of 360,000 active. AID 624256, 2012;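 active means normalized GFP-positive differentiation at or above the plate's own cutoff, the solvent-only control mean plus 3 SD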;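 further: cells exposed to compound for four days before flow analysis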
ATG4B inhibitor – ATG4B protease inhibitors, primary screen, biochemical, fluorescence, uHTS; inhibition, % at 8.33 µM; ATG4B cleavage of LC3-PLA2, NBD-HPC fluorescence, 1 h; AID 504462, 2011; 0.51% of 340,000 active; Cysteine protease ATG4B (Homo sapiens), Q9Y4P1; in the data active means inhibition above about 40%
SKN-1 block – suppressors of acrylamide-induced Pgst-4::GFP reporter in worms, primary screen, SKN-1 inhibitor project, whole organism, uHTS, GFP/RFP fluorescence ratio, strain VP596; C. elegans VP596 Pgst-4::GFP/RFP ratio, 24 h; inhibition, % at 21.8 µM; 0.49% of 360,000 active;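 active means interference check ratio from 0.5 to 1.5 plus GFP to RFP signal ratio inhibition reaching or exceeding a fixed threshold, cut at about 30% in these data, passing the limit was not always enough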
An asterisk follows results filed as active; i = inactive; . = no result shown; + = active, no number. Sampled rows, rich in hits. Any-hit rate of the full collection: about 3.5%.

SMILES	CHRM1 antagonist	CHRM1 agonist	CHRM1 PAM	Myeloid diff MLP	ATG4B inhibitor	SKN-1 block
CN1CCC(Oc2ccccc2Sc2ccc(C(F)(F)F)cc2)CC1	64*	-10	-24	i	2	16
CCOC(=O)C1(C)NC(c2cccs2)C2C(=O)N(c3ccc(OC)cc3)C(=O)C21 (stereo not drawn)	-2	-5	8	i	-5	-2
COc1ccc(CCC(C)N2CCC(Oc3ccc(C(=O)N4CCCC4)cc3)CC2)cc1 (stereo not drawn)	67*	-6	-21	i	23	-3
COc1ccc(C2=Nn3c(nnc3-c3ccccc3Cl)SC2)cc1OCC1CC1	31	-10	-20	i	-7	20
Cc1ccc(NC(=O)CN(C)C(=O)c2cc(-c3ccccc3)nn2-c2ccccc2)cc1	-3	-4	3	i	-13	13
CN(C)C(=O)c1cccc(-c2cnc3c(NC=O)cc(-c4ccc(N(C)C)cc4)cn23)c1	-12	0	-2	i	.	36*
COc1ccc(CCN2CC(C(=O)N(C)CC(=O)Nc3cccc(F)c3)CC2=O)cc1OC (stereo not drawn)	-9	-3	7	i	6	-2
Oc1ccc(C=NNC(=S)Nc2ccccc2)nc1	-2	0	-1	i	.	45*
CCOC(=O)N1CCN(C(=O)c2ccc3c(=O)n(CCC4=CCCCC4)c(=O)[nH]c3c2)CC1	66*	-5	-23	i	-14	-18
COC(=O)c1ccc(CN2CCN(C3CCCC3)C(CCO)C2)cc1 (stereo not drawn)	92*	-14	-32	i	-3	6
N#C/C(=C/C=C/c1ccccc1)C(=O)Nc1ccccc1	6	0	3	+	-7	13
CCCCNC(=O)C1(C)CCCCN1C(=O)c1cccc(OC(F)(F)F)c1 (stereo not drawn)	8	-2	-4	i	.	18
CC1(C)Cc2cccc(OCC(=O)Nc3ccccc3C(F)(F)F)c2O1	0	1	18	i	14	-25
O=C(O)C1=C[C@H](c2ccc(F)cc2)C[C@H](OCc2ccc(CO)cc2)O1	0	-3	4	i	1	1
COC(=O)c1cc(C(=O)OCC(=O)NNC(=O)c2cccs2)cc([N+](=O)[O-])c1	-6	-3	1	i	0	-1
COc1cc(/C=C(\C#N)C(=O)c2c[nH]c3ccccc23)cc(OC)c1O	23	23*	-6	i	6	8
CCCNC(=O)CN1C(=O)c2ccccc2Sc2ncccc21	-10	-6	8	i	8	0
O=C(CN1CCOCC1)Nc1ccccc1F	-10	-3	30*	.	-6	2
CCOC(=O)C1CCCN(CC(=O)c2ccc(F)cc2)C1 (stereo not drawn)	57*	65*	-20	i	-1	21
CCN1CCN(c2nc3sc4c(c3c3ncnn23)CC(C)CC4)CC1 (stereo not drawn)	14	-6	-11	i	3	65*
CCC1S/C(=C(\C#N)C(N)=O)N(c2ccc(F)cc2)C1=O (stereo not drawn)	-5	-2	2	i	2	30
C#CCOCCOCCOCCNc1nc(N2CCN(C(=O)[C@H](CCCN=C(N)N)n3cc(C(N)[C@@H](C)CC)nn3)CC2)nc(N2CCN(C(=O)[C@H](CCC(=O)O)n3cc([C@@H](N)CC(N)=O)nn3)CC2)n1 (stereo partly drawn)	-7	3	15	+	2	-20
CCC(C)Nc1nc2c(c(=O)n(C)c(=O)n2C)n1Cc1ccc(Cl)cc1 (stereo not drawn)	-4	-3	3	i	-1	6
COc1ccccc1NS(=O)(=O)c1cc(C(=O)NCc2cccnc2)ccc1C	-26	1	16	i	6	-3
CC(OC(=O)c1cccc(O)c1)C(=O)N(C)Cc1ccccc1 (stereo not drawn)	-18	-5	11	i	-1	7
SMILES	CHRM1 antagonist	CHRM1 agonist	CHRM1 PAM	Myeloid diff MLP	ATG4B inhibitor	SKN-1 block
C/C(O)=C\c1nc2ccccc2oc1=O	1	-4	-3	+	-2	-19
COc1cc2c(C#Cc3cccnc3)c(-c3ccsc3)oc(=O)c2cc1OC	-12	-3	7	i	-11	-2
COc1ccc(-c2nc3c4ccccc4ccn3c2CC2CCCCC2)cc1OC	-26	-8	0	+	.	2
Nc1c(C(=O)Nc2nccs2)sc2nc(-c3cccs3)cc(C(F)(F)F)c12	37*	28*	-5	+	2	1
CC1CCC/C(=C\Nc2ccc(O)cc2)C1=O (stereo not drawn)	-3	-5	8	+	-2	10
O=C(c1ccccc1)N1N=C(C(F)(F)F)CC1(O)c1ccc(F)cc1 (stereo not drawn)	-24	-3	13	i	-4	5
O=C(O)c1cc(C(F)(F)F)nc2c(C(F)(F)F)cccc12	-5	-2	7	i	8	1
CCC1CCCCN1CCCNC(=O)CSc1nc2nc(C)c(Cc3ccccc3Cl)c(C)n2n1 (stereo not drawn)	51*	-5	-23	i	4	9
CC(=O)Oc1cc2c(cc1Cl)C1(CC(c3ccccc3Cl)O2)CC(C)(C)NC(=S)N1 (stereo not drawn)	47*	-3	-12	i	10	-3
CCCCCCCCC[n+]1cccc2c3ccccc3ccc21	95*	-1	-22	.	3	15
O=C(NCC1CCCO1)c1cccs1 (stereo not drawn)	-19	-3	19*	+	2	-4
C/C(Cl)=C\Cn1c(NCCc2ccccc2)nc2c1c(=O)n(C)c(=O)n2C	5	-5	-1	+	4	9
CC1(C(=O)Nc2nccs2)CCN1C(=O)CC(c1ccccc1)c1ccccc1 (stereo not drawn)	-25	-5	11	i	.	-8
COc1cc2c(c(OC)c1OC)C(=O)C(=Cc1ccccc1)O2	-10	-4	0	i	-18	11
O=C(NCCC1CCCCN1S(=O)(=O)c1ccc(F)cc1)C(=O)Nc1ccccc1F (stereo not drawn)	9	-1	-7	i	-6	15
CCOC(=O)c1ccc(NC(=S)NCCc2ccccc2)cc1	24	1	-8	.	2	6
